Assay outcomes (PubChem BioAssay)
MsrA inhibitor – bovine MsrA enzyme inhibitors, primary screen, biochemical, absorbance, HTS; Methionine sulfoxide reductase A (Bos taurus); purified bovine MsrA, absorbance read-out; inhibition, % at 15.5 µM; actives 0.75% (n = 360,000); AID 651718, 2012; in the data active = inhibition above about 4.5%;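 note: 0% = vehicle wells with enzyme and 100% = reference inhibitor wells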
HGIII-sPLA2 inh – human group III sPLA2 inhibitors, primary screen, biochemical, QFRET, BODIPY PC-A2 liposome substrate. Group 3 secretory phospholipase A2 (Homo sapiens), Q9NZ20. inhibition, % at 12.2 µM. QFRET BODIPY PC-A2 liposome hydrolysis, fluorescence. actives 0.56% (n = 370,000);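 active = inhibition above mean plus 3 SD of compounds lying within the high and low control bounds, cut at about 19% in these data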;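 note: 0% = median of test compound wells and 100% = no enzyme DMSO wells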
Target sequence (Q9NZ20 whole entry, looked up): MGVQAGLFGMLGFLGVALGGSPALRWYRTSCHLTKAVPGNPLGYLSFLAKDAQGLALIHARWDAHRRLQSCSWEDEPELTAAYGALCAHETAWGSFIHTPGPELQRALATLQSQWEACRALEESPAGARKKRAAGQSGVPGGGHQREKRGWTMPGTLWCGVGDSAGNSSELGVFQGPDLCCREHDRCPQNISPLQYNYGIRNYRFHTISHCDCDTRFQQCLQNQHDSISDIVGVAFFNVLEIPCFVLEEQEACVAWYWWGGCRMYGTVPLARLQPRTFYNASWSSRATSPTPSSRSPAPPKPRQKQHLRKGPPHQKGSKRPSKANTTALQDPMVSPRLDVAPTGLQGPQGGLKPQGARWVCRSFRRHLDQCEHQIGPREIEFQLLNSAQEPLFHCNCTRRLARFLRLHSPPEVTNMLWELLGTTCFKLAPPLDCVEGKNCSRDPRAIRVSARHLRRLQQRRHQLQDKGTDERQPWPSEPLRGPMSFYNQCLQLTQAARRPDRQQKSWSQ
rCAG RNA binder – binders of r(CAG) RNA repeats, primary screen, biochemical, fluorescence; actives 1.3% (n = 370,000); inhibition, % at 3 µM; r(CAG) RNA repeat, TO-PRO-1 dye displacement fluorescence;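 active = inhibition above the plate cutoff, the mean of all test compounds on that plate plus 3 SD, cut at about 35% in these data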;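 note: 0% = DMSO alone and 100% = 100 µM mitoxantrone as full dye displacement; higher means more dye released from RNA so lower well fluorescence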
bovine MsrA act – bovine MsrA enzyme activators, primary screen, biochemical, absorbance, HTS | actives 0.3% (n = 360,000) | activation, % at 10.6 µM | purified bovine MsrA, absorbance read-out | Methionine sulfoxide reductase A (Bos taurus); in the data active = activation above about 7.5%;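 note: 0% = vehicle and 100% = reference activator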
PG9 binder – binders of HIV-1 gp120 antibody PG9, primary screen, biochemical, TR-FRET. HIV-1 gp120 / PG9 antibody interaction. TR-FRET gp120-PG9 antibody binding. inhibition, % at 6.7 µM. actives 0.43% (n = 360,000). AID 624416, 2012; in the data active = inhibition above about 8.5%
MsrA act confirm – bovine MsrA activators, retest, confirmation, biochemical, absorbance, HTS; actives 12% (n = 1,000); activation, % at 10.6 µM; purified bovine MsrA, absorbance read-out; shares compounds with bovine MsrA act; in the data active = activation above about 4%;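 note: enzyme coupled to thioredoxin and thioredoxin reductase with NADPH; 0% = vehicle wells and 100% = reference activator wells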
Starred values were filed as active, the others as inactive; . = not tested or not shown. In the library only some 3.2% were active in any assay of this set; here they are far more common.

SMILES | MsrA inhibitor | HGIII-sPLA2 inh | rCAG RNA binder | bovine MsrA act | PG9 binder | MsrA act confirm
CN(Cc1ccccc1F)c1ncnc2sccc12 | 0 | -2 | -1 | 14* | -1 | 0
CC1(C)Cc2cccc(Oc3ccc(S(=O)(=O)N4CCCCC4)cn3)c2O1 | 1 | -1 | -6 | 7.7* | -1 | -1
O=C(Nc1ccccc1)Nc1ccccn1 | -1 | 0 | 3 | -2 | 1 | .
Cc1sc(NC(=O)CN2CCCC2)nc1-c1ccc2c(c1)CCN2C(=O)c1ccc(F)cc1 | -1 | -19 | 9 | 12* | 2 | -3
Cc1ccc(C(=O)CC(C(=O)O)n2cnc([N+](=O)[O-])n2)cc1 (centres undefined) | -1 | 4 | 0 | 9.4* | -1 | -2
CCOC(=O)Cn1nc(C)c(NC(=O)COc2ccccc2)c1C | -1 | -2 | 1 | 8.0* | 0 | 2
O=c1oc2ccc(C#CC3(O)CCCCC3)cc2cc1-n1cc(C2(O)CCCCC2)nn1 | -1 | 0 | -1 | 8.6* | 8 | -1
O=C(Nc1ccccc1C(=O)O)c1ccc(Cl)c(S(=O)(=O)N2CCOCC2)c1 | 0 | -18 | 28 | 1 | 1 | .
Cc1nc2sc3c(c2c(=O)n1N)CCC3 | -1 | 0 | -7 | -2 | 2 | .
c1ccc(-n2cnc3cc(NCc4ccco4)ccc32)cc1 | 0 | 10 | -2 | 9.5* | -1 | 1
N#Cc1ccccc1OCCCN1CCC(C(O)(c2ccccc2)c2ccccc2)CC1 | -1 | -25 | 1 | 8.3* | 1 | -2
Cc1cc(=O)[nH]c(SCC(=O)Nc2cccc(Cl)c2F)n1 | . | -2 | 4 | . | . | .
CCn1c(/C=C/Nc2ccccc2)[n+](CC)c2cc(Cl)c(Cl)cc21 | 0 | 12 | 10 | -4 | 0 | .
COC(=O)[C@]12C[C@H](CC(=O)N3CCOCC3)C(=O)N(Cc3ccco3)C1=C[C@H](C(C)(C)C)O[C@@H]2C | . | -1 | -1 | . | . | .
COc1cccc(NC(=O)CN(C)C(=O)CCNC(=O)c2ccccc2Cl)c1 | -1 | 5 | 0 | 8.0* | -1 | 2
O=C(OC12CCCN(C1)/C(=C/c1cccc(Cl)c1)C2)c1ccccc1 (centres undefined) | . | -8 | 2 | . | . | .
Cc1nc2c(nc1C)C(=O)c1ccccc1C2=O | 1 | 1 | 0 | 13* | -3 | 8.4*
C[C@H](O)[C@@H]1CN2CCc3ccc(N4CCOCC4)cc3[C@@H]2C[C@@H]1N(C)CC1CCCCC1 | . | 6 | 1 | . | . | .
O=C1CN(C(=O)c2ccc(Br)o2)C(c2ccccc2)c2cc(F)ccc2N1 (centres undefined) | 0 | 3 | 4 | 12* | -2 | -3
CCC(C)(C)n1nnnc1CN(Cc1cccs1)Cc1cc2cc(OC)ccc2[nH]c1=O | 1 | -10 | -4 | 7.7* | -1 | -3
Cc1ccc(C)c(NS(=O)(=O)c2ccc3c(c2)Cc2cc(S(=O)(=O)Nc4cc(C)ccc4C)ccc2-3)c1 | 3 | -26 | 10 | 3 | -3 | .
CC(=O)Oc1cccc(NC(=O)c2cccc(C(=O)Nc3cccc(OC(C)=O)c3)c2)c1 | 0 | -17 | 1 | -1 | -1 | .
O=C(CC(c1ccccc1)c1cc(Cl)ccc1O)N1CCOCC1 (centres undefined) | 0 | -8 | -2 | 9.8* | -1 | 0
CCOC(=O)[C@]12CCCCC/C=C\1N(Cc1ccc(OC)cc1)C(=O)[C@H]2CC(=O)NCCCCc1ccccc1 | . | -14 | 3 | . | . | .
Cc1ccc(NCc2nnc3n2CCCCC3)c(C)c1 | 0 | -3 | -4 | 8.2* | -3 | -1
Cc1cc(C)nc(NC2=NCC(=O)N2c2ccccc2)n1 | 2 | -2 | -1 | -6 | -1 | .
Cc1ccc(NC(=O)CCC(=O)NNC(=O)NC23CC4CC(CC(C4)C2)C3)cc1C | 1 | -16 | -5 | 9.0* | 1 | 0
